Compound in this assay: Nc1ncnc2c1ncn2[C@@H]1O[C@H](COP(=O)(O)OP(=O)(O)OP(=O)(O)O)[C@@H](O)[C@H]1O [adenosine triphosphate]
Nature of the assay: NP40-soluble protein abundance relative to vehicle (solubility fold change) (ratio); higher = more soluble protein in presence of ATP. In outline: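 Each value is a fold change relative to the detergent-processed vehicle, calculated per replicate from vsn-normalised intensities. Jurkat crude lysate received eight concentrations (0.1 to 10 mM) for 10 min at room temperature and 3 min at 37 °C, then was solubilised in 0.8% NP40 with benzonase (60 min, 4 °C). The ultracentrifuged supernatant was TMT-labelled and run by LC-MS/MS in three independent experiments.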

± gives the standard deviation of the averaged measurements. Targets with the largest changes are over-represented here; the source holds about 6,500 in all.

UniProt Q9UNX4, sequence (Q9UNX4 whole entry): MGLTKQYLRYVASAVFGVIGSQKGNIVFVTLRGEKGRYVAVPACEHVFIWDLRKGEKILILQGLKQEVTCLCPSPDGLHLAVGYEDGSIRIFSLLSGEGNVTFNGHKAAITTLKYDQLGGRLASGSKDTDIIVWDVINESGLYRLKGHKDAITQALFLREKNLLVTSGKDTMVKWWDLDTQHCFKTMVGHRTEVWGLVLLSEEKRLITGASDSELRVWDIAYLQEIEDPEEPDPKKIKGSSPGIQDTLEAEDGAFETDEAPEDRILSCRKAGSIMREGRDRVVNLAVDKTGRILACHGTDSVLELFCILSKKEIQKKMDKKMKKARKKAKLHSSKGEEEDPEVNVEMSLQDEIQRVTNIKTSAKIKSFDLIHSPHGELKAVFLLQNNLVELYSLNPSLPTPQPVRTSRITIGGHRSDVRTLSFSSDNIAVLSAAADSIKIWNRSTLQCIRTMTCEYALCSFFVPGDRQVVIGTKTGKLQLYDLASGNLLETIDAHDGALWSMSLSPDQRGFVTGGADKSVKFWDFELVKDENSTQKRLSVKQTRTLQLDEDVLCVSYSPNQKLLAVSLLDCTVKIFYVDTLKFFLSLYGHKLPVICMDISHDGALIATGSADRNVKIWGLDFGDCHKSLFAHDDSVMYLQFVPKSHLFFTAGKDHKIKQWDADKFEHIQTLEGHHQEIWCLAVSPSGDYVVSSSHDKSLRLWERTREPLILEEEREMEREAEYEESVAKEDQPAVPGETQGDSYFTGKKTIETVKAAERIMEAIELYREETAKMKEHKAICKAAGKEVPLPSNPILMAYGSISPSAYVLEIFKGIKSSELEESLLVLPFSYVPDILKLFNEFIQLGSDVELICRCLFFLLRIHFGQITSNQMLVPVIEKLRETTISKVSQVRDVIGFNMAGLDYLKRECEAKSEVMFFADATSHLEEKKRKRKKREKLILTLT
UniProt Q9UK59, sequence (Q9UK59 whole entry): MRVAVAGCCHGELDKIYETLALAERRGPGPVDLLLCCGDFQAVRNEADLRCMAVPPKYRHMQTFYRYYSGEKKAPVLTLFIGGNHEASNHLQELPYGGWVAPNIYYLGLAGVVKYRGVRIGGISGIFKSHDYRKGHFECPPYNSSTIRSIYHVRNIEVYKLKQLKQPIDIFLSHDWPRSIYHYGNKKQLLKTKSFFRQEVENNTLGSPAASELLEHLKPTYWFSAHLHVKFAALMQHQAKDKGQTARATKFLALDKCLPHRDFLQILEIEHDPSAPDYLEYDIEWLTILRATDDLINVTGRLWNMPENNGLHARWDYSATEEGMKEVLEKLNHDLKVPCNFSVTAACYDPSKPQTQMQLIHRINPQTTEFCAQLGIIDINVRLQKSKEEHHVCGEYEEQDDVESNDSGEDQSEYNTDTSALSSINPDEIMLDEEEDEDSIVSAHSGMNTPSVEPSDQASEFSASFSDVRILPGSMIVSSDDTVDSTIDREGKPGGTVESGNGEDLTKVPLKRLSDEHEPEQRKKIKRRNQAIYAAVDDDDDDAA
UniProt Q9ULX3, sequence (Q9ULX3 whole entry): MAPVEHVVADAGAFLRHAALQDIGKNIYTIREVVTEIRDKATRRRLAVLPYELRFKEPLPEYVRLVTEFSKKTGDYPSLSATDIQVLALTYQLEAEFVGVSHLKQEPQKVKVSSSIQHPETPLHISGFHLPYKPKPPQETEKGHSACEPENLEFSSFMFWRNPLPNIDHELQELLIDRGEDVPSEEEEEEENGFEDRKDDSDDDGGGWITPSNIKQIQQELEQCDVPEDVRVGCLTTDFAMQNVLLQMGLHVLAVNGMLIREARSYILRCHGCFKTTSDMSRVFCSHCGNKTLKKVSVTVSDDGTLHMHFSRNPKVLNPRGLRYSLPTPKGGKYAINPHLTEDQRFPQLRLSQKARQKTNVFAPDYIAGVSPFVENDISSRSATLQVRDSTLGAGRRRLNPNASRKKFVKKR
UniProt Q9Y2H0, sequence (Q9Y2H0 whole entry): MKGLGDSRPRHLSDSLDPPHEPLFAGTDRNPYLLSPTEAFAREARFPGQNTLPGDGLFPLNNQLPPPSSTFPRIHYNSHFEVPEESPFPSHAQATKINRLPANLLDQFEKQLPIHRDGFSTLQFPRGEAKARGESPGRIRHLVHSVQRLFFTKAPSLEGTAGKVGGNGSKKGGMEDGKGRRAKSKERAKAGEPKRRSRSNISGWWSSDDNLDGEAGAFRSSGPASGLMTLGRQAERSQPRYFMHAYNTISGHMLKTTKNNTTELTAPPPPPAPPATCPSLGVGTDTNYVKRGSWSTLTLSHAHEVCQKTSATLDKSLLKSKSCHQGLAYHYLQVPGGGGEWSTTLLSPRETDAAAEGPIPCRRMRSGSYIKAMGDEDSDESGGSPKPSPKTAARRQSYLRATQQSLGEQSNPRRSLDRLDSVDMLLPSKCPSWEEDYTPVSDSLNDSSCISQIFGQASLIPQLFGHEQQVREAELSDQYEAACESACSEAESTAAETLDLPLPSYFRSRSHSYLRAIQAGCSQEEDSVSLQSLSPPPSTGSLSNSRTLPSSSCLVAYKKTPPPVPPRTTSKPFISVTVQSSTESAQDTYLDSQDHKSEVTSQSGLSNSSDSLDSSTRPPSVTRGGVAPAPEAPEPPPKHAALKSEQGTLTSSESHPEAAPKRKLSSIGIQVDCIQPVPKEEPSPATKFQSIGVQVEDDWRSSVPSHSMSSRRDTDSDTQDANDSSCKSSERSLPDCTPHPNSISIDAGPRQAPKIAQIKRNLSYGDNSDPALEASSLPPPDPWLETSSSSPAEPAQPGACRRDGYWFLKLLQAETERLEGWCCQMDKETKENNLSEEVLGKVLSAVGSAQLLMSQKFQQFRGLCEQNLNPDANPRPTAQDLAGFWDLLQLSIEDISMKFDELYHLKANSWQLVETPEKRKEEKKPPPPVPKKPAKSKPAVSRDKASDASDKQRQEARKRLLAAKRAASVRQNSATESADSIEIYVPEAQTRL
UniProt Q9Y3C6, sequence (Q9Y3C6 whole entry): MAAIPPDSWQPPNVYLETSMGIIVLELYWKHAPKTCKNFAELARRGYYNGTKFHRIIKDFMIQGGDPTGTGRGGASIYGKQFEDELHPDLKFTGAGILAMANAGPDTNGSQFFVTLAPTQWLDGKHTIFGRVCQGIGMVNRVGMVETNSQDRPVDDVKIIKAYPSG
UniProt Q9UL15, sequence (Q9UL15 whole entry): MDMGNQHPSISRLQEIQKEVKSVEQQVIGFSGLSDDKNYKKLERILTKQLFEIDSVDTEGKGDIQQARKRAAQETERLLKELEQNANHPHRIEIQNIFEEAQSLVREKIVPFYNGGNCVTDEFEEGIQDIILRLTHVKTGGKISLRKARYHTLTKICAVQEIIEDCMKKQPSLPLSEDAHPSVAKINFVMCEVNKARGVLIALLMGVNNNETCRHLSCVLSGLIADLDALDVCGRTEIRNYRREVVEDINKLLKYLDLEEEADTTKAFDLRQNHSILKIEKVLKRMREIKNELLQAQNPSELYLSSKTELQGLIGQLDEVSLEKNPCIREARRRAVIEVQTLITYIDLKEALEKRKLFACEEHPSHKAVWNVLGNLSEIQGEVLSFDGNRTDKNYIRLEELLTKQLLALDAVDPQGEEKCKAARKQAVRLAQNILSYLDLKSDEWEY
UniProt Q9UP95, sequence (Q9UP95 whole entry): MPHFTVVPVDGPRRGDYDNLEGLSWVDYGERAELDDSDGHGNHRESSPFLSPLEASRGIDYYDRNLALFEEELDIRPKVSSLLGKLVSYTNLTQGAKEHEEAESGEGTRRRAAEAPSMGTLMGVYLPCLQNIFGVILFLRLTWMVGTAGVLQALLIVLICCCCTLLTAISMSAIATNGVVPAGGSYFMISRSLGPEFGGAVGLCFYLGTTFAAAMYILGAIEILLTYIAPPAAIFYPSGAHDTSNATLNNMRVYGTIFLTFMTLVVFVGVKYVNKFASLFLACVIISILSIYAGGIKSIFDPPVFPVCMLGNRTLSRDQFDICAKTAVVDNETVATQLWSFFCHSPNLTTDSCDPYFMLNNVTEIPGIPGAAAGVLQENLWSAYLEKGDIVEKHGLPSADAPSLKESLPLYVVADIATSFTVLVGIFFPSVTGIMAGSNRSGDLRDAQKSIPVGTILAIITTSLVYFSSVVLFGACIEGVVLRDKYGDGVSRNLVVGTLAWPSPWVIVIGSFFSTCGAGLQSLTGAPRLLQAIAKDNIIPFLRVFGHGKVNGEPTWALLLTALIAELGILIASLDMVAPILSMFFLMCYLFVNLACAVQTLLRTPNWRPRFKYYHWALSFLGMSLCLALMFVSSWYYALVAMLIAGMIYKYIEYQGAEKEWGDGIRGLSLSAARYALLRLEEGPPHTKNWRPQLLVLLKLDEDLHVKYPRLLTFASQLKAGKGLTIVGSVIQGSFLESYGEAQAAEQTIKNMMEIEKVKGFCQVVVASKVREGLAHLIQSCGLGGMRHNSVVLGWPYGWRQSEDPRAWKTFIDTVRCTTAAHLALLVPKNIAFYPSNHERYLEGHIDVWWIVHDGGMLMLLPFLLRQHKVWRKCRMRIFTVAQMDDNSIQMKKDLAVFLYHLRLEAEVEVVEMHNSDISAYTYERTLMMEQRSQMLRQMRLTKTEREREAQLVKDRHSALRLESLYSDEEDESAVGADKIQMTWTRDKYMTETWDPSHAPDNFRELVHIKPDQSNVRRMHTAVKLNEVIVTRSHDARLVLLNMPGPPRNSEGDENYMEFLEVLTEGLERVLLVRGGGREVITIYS
UniProt Q9Y2G5, sequence (Q9Y2G5 whole entry): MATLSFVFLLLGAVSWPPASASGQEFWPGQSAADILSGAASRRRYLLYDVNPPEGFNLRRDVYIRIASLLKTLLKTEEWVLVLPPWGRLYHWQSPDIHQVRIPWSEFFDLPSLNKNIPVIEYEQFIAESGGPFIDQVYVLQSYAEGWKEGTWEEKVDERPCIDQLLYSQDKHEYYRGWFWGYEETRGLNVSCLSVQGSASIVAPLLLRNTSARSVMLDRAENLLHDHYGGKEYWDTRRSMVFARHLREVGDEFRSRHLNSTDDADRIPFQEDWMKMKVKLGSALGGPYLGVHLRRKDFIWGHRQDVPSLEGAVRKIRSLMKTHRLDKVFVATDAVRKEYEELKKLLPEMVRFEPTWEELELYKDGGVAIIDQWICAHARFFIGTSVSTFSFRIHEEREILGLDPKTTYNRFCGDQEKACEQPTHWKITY

In the case of PPIL1 (UniProt Q9Y3C6), the NP40-soluble protein abundance was found to be 0.919 ± 0.019 (concentration: 1mM); 0.9512 ± 0.0074 (concentration: 2mM); 0.913 ± 0.034 (concentration: 4mM); 0.963 ± 0.031 (concentration: 6mM); 0.964 ± 0.016 (concentration: 8mM); 0.902 ± 0.065 (concentration: 10mM).

As for UniProt Q9ULI0|Q9ULI0-2, the NP40-soluble protein abundance (concentration: 1mM) was 1.69 ± 0.34; the NP40-soluble protein abundance (concentration: 2mM) came out at 1.83 ± 0.46; the NP40-soluble protein abundance (concentration: 4mM) came out at 1.86 ± 0.57; the NP40-soluble protein abundance (concentration: 6mM) stood at 1.86 ± 0.44; the NP40-soluble protein abundance (concentration: 8mM) was found to be 1.75 ± 0.44; the NP40-soluble protein abundance (concentration: 10mM) is 1.72 ± 0.48.

Take UniProt Q9Y6X3: the NP40-soluble protein abundance turned out to be 0.977 ± 0.053 (concentration: 1mM); 1.06 ± 0.086 (concentration: 2mM); 1.15 ± 0.25 (concentration: 4mM); 1.09 ± 0.26 (concentration: 6mM); 0.98 ± 0.057 (concentration: 8mM); 1.11 ± 0.22 (concentration: 10mM).

Take UniProt Q9Y3I0: the NP40-soluble protein abundance reads like this: (concentration: 1mM) 0.997 ± 0.038; (concentration: 2mM) 0.974 ± 0.025; (concentration: 4mM) 0.979 ± 0.043; (concentration: 6mM) 1.04 ± 0.04; (concentration: 8mM) 1.02 ± 0.048; (concentration: 10mM) 1.02 ± 0.048.

With MRPS2 (UniProt Q9Y399), the NP40-soluble protein abundance is, setting by setting: (concentration: 1mM) 1.11 ± 0.13; (concentration: 2mM) 0.951 ± 0.12; (concentration: 4mM) 0.932 ± 0.071; (concentration: 6mM) 0.917 ± 0.17; (concentration: 8mM) 0.944 ± 0.12; (concentration: 10mM) 0.884 ± 0.088.

Take UniProt Q9Y2H0|Q9Y2H0-3|Q9Y2H0-1: the NP40-soluble protein abundance is, setting by setting: (concentration: 1mM) 0.921 ± 0.038; (concentration: 2mM) 0.899 ± 0.068; (concentration: 4mM) 0.922 ± 0.045; (concentration: 6mM) 0.944 ± 0.025; (concentration: 8mM) 0.861 ± 0.093; (concentration: 10mM) 0.85 ± 0.052.

On to WDR3 (UniProt Q9UNX4), for which the NP40-soluble protein abundance by setting is: (concentration: 1mM) 1.28 ± 0.11; (concentration: 2mM) 1.46 ± 0.1; (concentration: 4mM) 1.82 ± 0.17; (concentration: 6mM) 1.97 ± 0.2; (concentration: 8mM) 2.23 ± 0.2; (concentration: 10mM) 2.34 ± 0.13.

For POFUT2 (UniProt Q9Y2G5), the NP40-soluble protein abundance turned out to be 1 ± 0.037 (concentration: 1mM); 1.04 ± 0.019 (concentration: 2mM); 1.01 ± 0.012 (concentration: 4mM); 1.02 ± 0.04 (concentration: 6mM); 0.955 ± 0.029 (concentration: 8mM); 0.975 ± 0.017 (concentration: 10mM).

LUC7L2 (UniProt Q9Y383): the NP40-soluble protein abundance is, setting by setting: (concentration: 1mM) 1.84 ± 0.14; (concentration: 2mM) 1.95 ± 0.034; (concentration: 4mM) 2.05 ± 0.038; (concentration: 6mM) 2.21 ± 0.066; (concentration: 8mM) 2.12 ± 0.087; (concentration: 10mM) 2.11 ± 0.095.

As for UniProt Q9ULV4|Q9ULV4-2|Q9ULV4-3, the NP40-soluble protein abundance runs as follows: (concentration: 1mM) 1.08 ± 0.086; (concentration: 2mM) 1.16 ± 0.1; (concentration: 4mM) 1.24 ± 0.11; (concentration: 6mM) 1.4 ± 0.12; (concentration: 8mM) 1.43 ± 0.13; (concentration: 10mM) 1.52 ± 0.16.

As to UniProt Q9UP95|Q9UP95-5|Q9UP95-6, the NP40-soluble protein abundance runs as follows: (concentration: 1mM) 0.956 ± 0.1; (concentration: 2mM) 0.979 ± 0.12; (concentration: 4mM) 0.964 ± 0.11; (concentration: 6mM) 1.03 ± 0.058; (concentration: 8mM) 0.909 ± 0.099; (concentration: 10mM) 0.989 ± 0.035.

In the case of UniProt Q9UL15|Q9UL15-2, the NP40-soluble protein abundance (concentration: 1mM) stood at 0.964 ± 0.032; the NP40-soluble protein abundance (concentration: 2mM) was found to be 0.988 ± 0.024; the NP40-soluble protein abundance (concentration: 4mM) was 0.976 ± 0.035; the NP40-soluble protein abundance (concentration: 6mM) came out at 0.993 ± 0.018; the NP40-soluble protein abundance (concentration: 8mM) came out at 0.971 ± 0.01; the NP40-soluble protein abundance (concentration: 10mM) was found to be 0.979 ± 0.029.

With UniProt Q9UL54-2, the NP40-soluble protein abundance worked out at 1.29 ± 0.17 (concentration: 1mM); 1.54 ± 0.35 (concentration: 2mM); 1.57 ± 0.33 (concentration: 4mM); 1.67 ± 0.33 (concentration: 6mM); 1.63 ± 0.24 (concentration: 8mM); 1.69 ± 0.4 (concentration: 10mM).

As for NOB1 (UniProt Q9ULX3), the NP40-soluble protein abundance (concentration: 1mM) is 1.07 ± 0.023; the NP40-soluble protein abundance (concentration: 2mM) was found to be 1.06 ± 0.086; the NP40-soluble protein abundance (concentration: 4mM) was 1.03 ± 0.077; the NP40-soluble protein abundance (concentration: 6mM) was found to be 1.07 ± 0.13; the NP40-soluble protein abundance (concentration: 8mM) turned out to be 1.08 ± 0.054; the NP40-soluble protein abundance (concentration: 10mM) is 1.05 ± 0.065.

As for DBR1 (UniProt Q9UK59), the NP40-soluble protein abundance (concentration: 1mM) amounted to 1.04 ± 0.066; the NP40-soluble protein abundance (concentration: 2mM) came out at 1.03 ± 0.066; the NP40-soluble protein abundance (concentration: 4mM) stood at 1.02 ± 0.051; the NP40-soluble protein abundance (concentration: 6mM) was determined as 0.973 ± 0.11; the NP40-soluble protein abundance (concentration: 8mM) came to 1.03 ± 0.056; the NP40-soluble protein abundance (concentration: 10mM) came to 1.03 ± 0.044.

Turning to UniProt Q9ULE6, the NP40-soluble protein abundance is 1.08 ± 0.084 (concentration: 1mM); 1.03 ± 0.12 (concentration: 2mM); 1.06 ± 0.092 (concentration: 4mM); 0.991 ± 0.1 (concentration: 6mM); 1.05 ± 0.045 (concentration: 8mM); 1.02 ± 0.048 (concentration: 10mM).

For the origin of these results see the supplement of paper PMC6411743.
